± gives the standard deviation of the averaged measurements.
Tested on: E18 rat cortical neuron-glia co-culture
Test: fiber score / MBP score (myelination specific beyond OL differentiation) (ratio); higher = more myelination-specific MBP alignment
Conditions: 5 µM; treatment time: 8 days (DIV5-DIV13)
How it was run: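 Papain-dissociated primary E18 rat cortical co-cultures, plated at 20,000 cells/well on poly-d-lysine/laminin 96-well plates, were exposed to library compounds at 1 or 5 µM in myelination medium between DIV5 and DIV13. Following fixation in 4 % paraformaldehyde, cultures were stained for MBP, Olig2 and DAPI, and four 10X fields per well were analysed in duplicate wells. Values are the ratio of fiber score (continuous MBP fiber length per Olig2+ nucleus) to MBP score (thresholded MBP area × intensity per Olig2+ nucleus).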

Row | Compound | fiber score / MBP score
1 | C[C@]12CC[C@H](O)CC1=CC[C@@H]1[C@@H]2CC[C@@]2(C)[C@H]1CC[C@]2(C)O [Methandriol] | 0.961
2 | C[C@]12C/C(=C/O)C(=O)C[C@@H]1CC[C@@H]1[C@@H]2CC[C@@]2(C)[C@H]1CC[C@]2(C)O [Oxymetholone] | 0.965
3 | COc1ccc2[nH]cc(CCN)c2c1 [5-Methoxytryptamine] | 0.737
4 | CC(C)N(CCC(C(N)=O)(c1ccccc1)c1ccccn1)C(C)C (centres undefined) [Disopyramide] | 0.371
5 | CN1C(=O)CN=C(c2ccccc2)c2cc([N+](=O)[O-])ccc21 [Nimetazepam] | 0.878
6 | CCOC(=O)C1(c2ccccc2)CCN(CCC(C#N)(c2ccccc2)c2ccccc2)CC1 [Diphenoxylate] | 0.867
7 | c1cncc([C@@H]2CCCN2)c1 [Nornicotine] | 0.836
8 | CCCC(C)(COC(N)=O)COC(=O)NC(C)C (centres undefined) [Carisoprodol] | 0.796
9 | Oc1ccc2c3c1O[C@H]1[C@@H](O)CC[C@@]4(O)[C@@H](C2)N(CC2CCC2)CC[C@]314 [Nalbufina] | 0.955
10 | NCCc1ccccn1 [2-(2-aminoethyl)pyridine] | 0.699
11 | O=C1CN=C(c2ccccc2)c2cc([N+](=O)[O-])ccc2N1 [Nitrazepam] | 0.996
12 | COC(=O)N1CCN(C(=O)Cc2ccc(Cl)c(Cl)c2)C(CN2CCCC2)C1 (centres undefined) | 0.389
13 | CCOC(=O)c1cncn1[C@H](C)c1ccccc1 [Etomidate] | 0.987 ± 0.1
14 | C[C@]12CCC(=O)C=C1CC[C@@H]1[C@@H]2CC[C@@]2(C)[C@H]1CC[C@]2(C)O [Methyltestosterone] | 0.755
